Sampled rows, rich in hits. Any-hit rate of the full collection: about 7%.
IL-1B inflam inh = qHTS for Inhibitors of Inflammasome Signaling: IL-1-beta AlphaLISA Primary Screen | THP-1 LPS/ATP IL-1B secretion, AlphaLISA, 16 h; stronger effect = lower value | 4.7% of 360,000 active | activity change, % at 57.5 µM | AID 743279, 2014; in the data active = activity change below about -50%; inconclusive = mostly about -30% to -49%; note: % is set by controls: 0 for no effect and ±100 for the full control effect
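THP-1 cells pretreated 1 hr with compounds (up to 57.5 uM final), then stimulated with LPS (250 ng/mL final) plus ATP (1.25 mM final); secreted IL-1B measured by AlphaLISA after 16 hr, decreased signal indicating inhibition.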
ATXN2 expr inh = Primary qHTS for Inhibitors of ATXN expression. 0.72% of 360,000 active. HEK-293 ATXN2-luciferase reporter, luminescence, 24 h. Potency, µM (top dose mostly 57 µM), inactives show at the top dose activity change, negative = inhibition, usual class: inhibitors; note: potency is the fitted concentration of half-maximal effect; % is set by controls: 0 for no effect and ±100 for the full control effect; nearly all actives have a fitted effect of over 55% in size
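ATXN2-luciferase reporter cells (luciferase flanked by upstream and downstream ATXN2 gene portions) were treated 24 h at 37 °C with compounds at up to 57 uM. SteadyGlo luminescence gave expression; GF-AFC fluorescence gave viability.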
S2 tox = Viability Counterscreen for Primary qHTS for Inhibitors of ATXN expression; S2 cells (HEK-293 line with an ATXN2-luciferase reporter) viability, CellTiter-Fluor protease fluorescence, 24 h; Potency, µM (titrated, usually from 56.7 µM), actives largely listed as cytotoxic; 0.49% of 400,000 active; AID 651635, 2014; note: potency is the fitted concentration of half-maximal effect; nearly all actives have a fitted effect of over 40% in size
a7 integrin act = qHTS for Activators of Integrin-Mediated Alleviation for Muscular Dystrophy | alpha7betagal myoblasts, beta-gal FDG fluorescence, 48 h | Potency, µM (doses to about 38.3 µM), without a hit: top-dose activation, usual class: activators | 0.064% of 350,000 active;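 note: potency is the fitted concentration of half-maximal effect; 100% = response of the positive control SU9516; nearly all actives have a fitted effect of over 60% in size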
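Alpha7betagal+/- myoblasts (passage 13) were plated 16-24 hr, then exposed to compounds (1:260 dilution of DMSO stock) for 48 hours at 37C. After MPER lysis, β-galactosidase reporter activity was read as FDG fluorescence (ex 480/em 540) after 30 minutes.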
D3 ag = qHTS of D3 Dopamine Receptor Agonist: qHTS; D(3) dopamine receptor (Homo sapiens), P35462; D3R DiscoveRx beta-arrestin cells, luminescence, 90 min; max activation, %; 0.58% of 410,000 active; AID 652048, 2013; in the data active = max activation above about 30%; note: 0% is about no effect
Target sequence (P35462 whole entry, looked up): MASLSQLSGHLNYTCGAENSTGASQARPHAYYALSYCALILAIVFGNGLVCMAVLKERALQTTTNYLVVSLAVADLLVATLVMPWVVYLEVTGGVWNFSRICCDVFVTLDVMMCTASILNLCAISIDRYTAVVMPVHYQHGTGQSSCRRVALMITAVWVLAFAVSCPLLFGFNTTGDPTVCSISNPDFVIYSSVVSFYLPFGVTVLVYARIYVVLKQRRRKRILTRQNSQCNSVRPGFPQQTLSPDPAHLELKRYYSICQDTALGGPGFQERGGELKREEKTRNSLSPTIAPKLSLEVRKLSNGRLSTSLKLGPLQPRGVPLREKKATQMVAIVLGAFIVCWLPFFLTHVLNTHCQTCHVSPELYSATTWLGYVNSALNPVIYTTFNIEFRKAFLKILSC
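Agonist mode: compounds and dopamine controls were applied to plated cells for 90 min at 37 degrees C after an overnight attachment at 1500 cells/well. Luminescent read-out followed 30 - 60 minutes at room temperature with DiscoveRx detection reagent.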
D3 antag = qHTS of D3 Dopamine Receptor Antagonist: qHTS; 2.5% of 360,000 active; D3R cells, DiscoveRx beta-arrestin luminescence, antagonist mode; stronger effect = lower value; max response, negative = inhibition, %; in the data active = max response below about -50%; inconclusive = no clear call, values can overlap the other calls; note: % is set by controls: 0 for no effect and ±100 for the full control effect
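Cells expressing the human receptor were seeded at 1500 cells/well, incubated overnight at 37 degrees C in 5% CO2, then exposed to library compounds with dopamine controls for 90 minutes at 37 degrees C before luminescent detection.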
* hit, by the source's call; i = inactive; ? = inconclusive; nt = no result shown; [ ] = remark or other dose. Unless noted, calls come from the whole dose curve; as a rule, active = well fitted curve in the direction sought with a large enough effect; inconclusive = small, poorly fitted or top-dose-only effect, or another doubt; inactive = no such curve, though single readings can be large; an effect the other way counts as inactive or inconclusive.

SMILES | IL-1B inflam inh | ATXN2 expr inh | S2 tox | a7 integrin act | D3 ag | D3 antag
C/C(=N\NC(=O)Cc1ccccc1Cl)c1cccnc1 | -22.6 | 2.4% | i | 4.4% | 1.0 | 2.1
O=S(=O)(Nc1ccc(Cl)cn1)c1cccc(S(=O)(=O)c2ccccc2)c1 | 28.9 | nt | i | 11.8% | -1.4 | ?
C[C@@H]1CN(C(=O)c2nc3ccc(Cl)cn3c2CN[C@H]2CCCCNC2=O)C[C@H](C)O1 | 0.0 | -1.7% | i | -9.6% | -13.8 | -9.8
CCOc1ccc(N2C(=O)/C(=C/c3cc(OC)c(OC)c(OC)c3)N(CC(=O)OC)C2=S)cc1 | -90.2* | -26.5% | ? | -46.3% | 1.0 | -13.7
CCOc1ccc(NC(=O)c2ccc(N3CC4CC(C3)c3cccc(=O)n3C4)c(NC(=O)c3ccncc3)c2)cc1 (stereo not given) | -10.3 | -3.7% | i | 25.0% | -2.2 | 6.2
CCCN1CCN(CCNC(=O)Nc2ccccc2OCC)CC1 | nt | 8.1% | i | nt | -3.1 | nt
CCOC(=O)N1CCC(Nc2c(Nc3cccc(CC)c3)c(=O)c2=O)CC1 | 35.7 | -23.1% | i | -23.4% | -33.3 | -61.5*
COc1cc(OC)c2ccc(=O)oc2c1C(CCN1CCCC1)c1ccc2c(c1)OCO2 (stereo not given) | -4.7 | 4.9% | 14.1µM* | 14.3% | -47.2 | -26.8
Cc1ccc(NC2CCCN(C(=O)c3ccccn3)C2)cc1C (stereo not given) | 19.8 | nt | i | -18.6% | 3.3 | 2.1
COc1cc(C(=O)NC2CC3CCCC(C2)N3Cc2ccccc2)cc(OC)c1OC (stereo not given) | 0.0 | -17.3% | i | -27.4% | -18.9 | -94.7*
O=S(=O)(c1ccccc1)n1nc(-c2ccc(Cl)cc2)nc1NCc1ccc(F)cc1 | nt | -13.2% | i | nt | -6.6 | nt
CC(C)(C(=O)O)c1ccc(C(O)CCCN2CCC(C(O)(c3ccccc3)c3ccccc3)CC2)cc1 (stereo not given) | 30.9 | -0.2% | i | nt | nt | nt
O=C1/C(=C/c2cccnc2)SC(=S)N1CC1CCCO1 (stereo not given) | -102.8* | -4.8% | i | -49.9% | -0.1 | 1.8
O=C(O)c1ccc(NC(=O)c2cccc(C(=O)Nc3ccc(C(=O)O)cc3)c2)cc1 | 21.6 | nt | i | 14.8% | -4.7 | ?
CC(C)CCOP(=O)(c1ccc(N(C)C)cc1)C(O)c1ccccc1 (stereo not given) | 14.0 | -5.9% | i | -23.3% | 5.4 | 4.7
CN(C)c1cccc(CNC(=O)c2ccc3sc([C@@H]4O[C@H](CO)[C@H](O)[C@H](O)[C@H]4O)nc3c2)c1 | -9.5 | 8.2% | i | nt | -15.5 | -101.1*
Cc1cccc(N=Nc2c(N)n[nH]c2-c2ccc(Cl)cc2)c1 | -54.1* | ? | ? | 20.5%[7.66 µM] | -12.9 | -10.2
NNC(=S)Nc1ccc(S(=O)(=O)N2CCOCC2)cc1 | 10.1 | 3.6% | i | 27.1% | 1.3 | -13.1
CCc1[nH]nc2c1C1(CCOC1C)C(C#N)=C(N)O2 (stereo not given) | 17.5 | 0.5% | i | ? | -7.7 | -57.0*
COc1ccc(C2(C)NC(=O)N(CC(=O)Nc3ccc4ccccc4c3)C2=O)cc1OC (stereo not given) | -55.3* | -22.4% | i | -6.6% | 12.0 | 2.7
Cc1nc(C(=O)Nc2cc(F)cc(Cl)c2)sc1C1(C)CC(c2ccccc2)=NO1 (stereo not given) | ? | -32.7% | ? | -4.9% | 40.9* | 7.9
Cc1cc(OCCN2CCCC2)ccc1[N+](=O)[O-] | 1.9 | 2.0% | i | -15.8% | -22.5 | -63.0*
Nc1nc(=S)c2[nH]c(=S)[nH]c2[nH]1 | 5.2 | -22.4% | i | 0.0% | 6.5 | ?
COc1ccc(C=C2CS(=O)(=O)CC(=Cc3ccc(OC)cc3)C2=O)cc1 | -107.4* | nt | ? | -56.5% | -8.2 | -63.7*
Cn1c(N)c(C(=O)Nc2cccc(Cl)c2)c(=O)n(C)c1=O | 41.8 | 24.7% | i | 4.1% | 2.6 | 20.2
Cc1ccc(S(=O)(=O)c2cn(C)c3cc(N4CCN(C)CC4)c(F)cc3c2=O)cc1 | -96.9* | -6.7% | ? | 12.5% | -0.3 | -7.6
Cc1ccc(NS(=O)(=O)c2ccc(NC(=O)C(C)Sc3ccc(Cl)cc3)cc2)c(C)c1 (stereo not given) | ? | ? | i | -54.3% | -2.5 | -4.9
COc1ccc(C(=O)NCCSCc2ccc(Cl)cc2)cc1OC | 0.0 | -57.2% | ? | 1.1% | 7.3 | 8.8

From PubChem BioAssay
